Measured values as given in PubChem BioAssay (EPA / NIEHS).
Results filed as inconclusive are left out. Calls of active or inactive are those of the source. Rule for the calls, unless noted: active = hit-call score of the fitted dose curve at least 0.9, where 1 is the maximum; inactive = score below 0.9.

Tests used:
[1] = ACEA_ER_80hr: ACEA Biosciences xCELLigence Real-Time Cell Analysis on Estrogen Receptor Agonism for Proliferation (AID 2282667; active = hit-call score of the fitted dose curve at least 0.9, where 1 is the maximum); settings: T47D proliferation, impedance (xCELLigence), 80 h
In short: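 Cell-growth kinetics were measured by impedance in T47D cells treated continuously with compound (top 100 uM final, 1:4 steps, 8 points). Activity at 80 h was scored as signal gain over the DMSO baseline.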

[2] = ATG_CRE_CIS: Attagene CIS-FACTORIAL HepG2 Assay for human cAMP Responsive Element (CRE) binding protein 3 (AID 2282926); settings: HepG2 CRE cis-reporter, Attagene multiplexed mRNA; actives raise or lower the signal
In short: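 Cells carrying cis-regulated reporter constructs respond through their own endogenous factors. After 24 h treatment, RNA is reverse-transcribed, amplified, labelled and sized by capillary electrophoresis; up- and down-regulation are both scored against vehicle.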

[3] = target: CCAAT/enhancer-binding protein beta (Homo sapiens) (UniProt P17676); test: ATG_C_EBP_CIS: Attagene CIS-FACTORIAL HepG2 Assay for human CCAAT/Enhancer Binding Protein (C/EBP) beta (AID 2282927); settings: HepG2 Attagene cis-factorial transcription factor reporter; actives raise or lower the signal
CCAAT/enhancer-binding protein beta (Homo sapiens), sequence (P17676 whole entry, looked up): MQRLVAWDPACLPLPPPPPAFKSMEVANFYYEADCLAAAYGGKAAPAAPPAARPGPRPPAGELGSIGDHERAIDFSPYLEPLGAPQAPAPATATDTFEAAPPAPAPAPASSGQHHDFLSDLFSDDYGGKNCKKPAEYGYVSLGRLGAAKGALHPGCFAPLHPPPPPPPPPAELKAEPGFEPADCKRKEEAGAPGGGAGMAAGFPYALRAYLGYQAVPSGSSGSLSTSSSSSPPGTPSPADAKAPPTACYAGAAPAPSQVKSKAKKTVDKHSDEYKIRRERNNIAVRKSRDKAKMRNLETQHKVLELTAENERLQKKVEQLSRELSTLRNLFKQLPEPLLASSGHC
In short: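 Transiently transfected HepG2 (MRTU library, endogenous TF-driven promoters); 24 h dosing; total RNA → oligo(dT) RT → PCR → 6-FAM primer extension → HpaI digest → CE; fit bidirectionally vs DMSO.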

[4] = ATG_DR4_LXR_CIS: Attagene CIS-FACTORIAL HepG2 Assay for human Liver X Receptor (LXR), DR4 submotif (AID 2282929); settings: HepG2 Attagene DR4 cis-reporter, mRNA transcription; actives raise or lower the signal
In short: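 Endogenous factor activity at a DR4 cis-element is read as reporter mRNA in transiently transfected HepG2 cells. Exposure lasts 24 h; transcripts are amplified, fluorescently labelled and sized by capillary electrophoresis, with DMSO as baseline.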

[5] = target: Aryl hydrocarbon receptor (Homo sapiens) (UniProt P35869); test: ATG_Ahr_CIS: Attagene CIS-FACTORIAL HepG2 Assay for human Aryl Hydrocarbon Receptor (Ahr) (AID 2282930); settings: HepG2 AhR cis-factorial reporter transcription; actives raise or lower the signal
Aryl hydrocarbon receptor (Homo sapiens), sequence (P35869 whole entry, looked up): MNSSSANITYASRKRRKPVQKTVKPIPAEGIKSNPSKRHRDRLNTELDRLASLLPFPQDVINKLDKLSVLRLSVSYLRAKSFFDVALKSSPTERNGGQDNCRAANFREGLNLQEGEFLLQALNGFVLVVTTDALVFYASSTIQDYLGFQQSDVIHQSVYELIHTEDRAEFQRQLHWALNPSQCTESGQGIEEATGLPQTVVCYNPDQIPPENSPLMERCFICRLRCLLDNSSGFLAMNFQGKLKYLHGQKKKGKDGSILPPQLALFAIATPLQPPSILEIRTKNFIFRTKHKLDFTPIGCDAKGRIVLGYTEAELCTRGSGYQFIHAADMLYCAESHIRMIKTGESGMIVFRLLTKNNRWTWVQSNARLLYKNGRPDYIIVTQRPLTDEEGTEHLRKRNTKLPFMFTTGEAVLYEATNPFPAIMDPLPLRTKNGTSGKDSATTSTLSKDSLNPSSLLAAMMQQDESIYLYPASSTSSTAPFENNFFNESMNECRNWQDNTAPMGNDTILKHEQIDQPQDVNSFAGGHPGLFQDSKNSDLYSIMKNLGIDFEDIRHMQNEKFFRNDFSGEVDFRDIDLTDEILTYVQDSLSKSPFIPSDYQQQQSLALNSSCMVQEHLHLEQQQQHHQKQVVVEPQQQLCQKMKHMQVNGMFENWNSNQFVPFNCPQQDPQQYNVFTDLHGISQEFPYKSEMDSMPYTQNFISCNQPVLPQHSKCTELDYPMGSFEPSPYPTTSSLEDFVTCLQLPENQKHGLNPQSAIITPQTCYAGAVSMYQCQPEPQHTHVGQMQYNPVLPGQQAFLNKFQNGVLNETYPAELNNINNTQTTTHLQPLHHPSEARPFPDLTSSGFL
In short: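 Read-out: reporter mRNA quantified by RT-PCR with fluorescent primer extension and capillary electrophoresis. Human HepG2 liver cells carried transfected cis-promoter reporter units and were exposed to chemical for 24 h; gain or loss fitted relative to DMSO.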

[6] = ATG_AP_1_CIS: Attagene CIS-FACTORIAL HepG2 Assay for human Activator Protein 1 (AP-1) (AID 2282931); settings: HepG2 Attagene cis-factorial AP-1 reporter mRNA; actives raise or lower the signal
In short: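 Fluorescence of labelled PCR fragments separated by capillary electrophoresis gives reporter mRNA levels. HepG2 with transfected cis-regulated reporter units, 24 h exposure; DMSO serves as baseline for bidirectional curve fits.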

[7] = ATG_AP_2_CIS: Attagene CIS-FACTORIAL HepG2 Assay for human Activator Protein 2 (AP-2) (AID 2282932); settings: HepG2 AP-2 cis-reporter, Attagene transcription factor profiling; actives raise or lower the signal
In short: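 Read-out: fluorescent reporter mRNA via RT-PCR and capillary electrophoresis, 24 h post-dose in transiently transfected HepG2. Endogenous factors drive cis-promoter reporters; gain or loss of signal fitted bidirectionally against DMSO.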

[8] = ATG_BRE_CIS: Attagene CIS-FACTORIAL HepG2 Assay for human Bone Morphogenetic Protein (BMP) Response Element (BRE) (AID 2282933); settings: HepG2 BMP response element reporter, Attagene transcription factor profiling; actives raise or lower the signal
In short: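 Fluorescence-labelled reporter cDNA fragments, separated by capillary electrophoresis, gave the signal for this component of a 52-readout multiplex. HepG2 cells were transfected, exposed to chemicals for 24 h, and compared with DMSO using bidirectional fitting.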

[9] = target: Retinoic acid receptor alpha (Homo sapiens) (UniProt P10276); test: ATG_DR5_RAR_CIS: Attagene CIS-FACTORIAL HepG2 Assay for human Retinoic Acid Receptor Alpha (RARE), DR5 submotif (AID 2282934); settings: HepG2 Attagene cis-factorial RARE DR5 reporter, mRNA; actives raise or lower the signal
Retinoic acid receptor alpha (Homo sapiens), sequence (P10276 whole entry, looked up): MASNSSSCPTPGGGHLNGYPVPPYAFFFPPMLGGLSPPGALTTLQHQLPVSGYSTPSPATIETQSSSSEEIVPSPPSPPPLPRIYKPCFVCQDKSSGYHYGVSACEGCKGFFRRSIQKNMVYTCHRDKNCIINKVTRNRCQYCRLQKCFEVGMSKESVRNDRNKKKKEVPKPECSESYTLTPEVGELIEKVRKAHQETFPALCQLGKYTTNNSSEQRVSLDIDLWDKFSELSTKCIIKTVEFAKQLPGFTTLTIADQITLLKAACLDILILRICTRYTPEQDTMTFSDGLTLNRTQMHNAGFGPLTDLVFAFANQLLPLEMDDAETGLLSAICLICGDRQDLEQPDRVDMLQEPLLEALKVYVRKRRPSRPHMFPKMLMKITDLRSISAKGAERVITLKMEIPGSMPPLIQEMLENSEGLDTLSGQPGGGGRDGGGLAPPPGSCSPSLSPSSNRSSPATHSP
In short: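 Read-out: DR5-driven reporter transcript measured by RT-PCR, 6-FAM primer extension, HpaI digest and capillary electrophoresis. Human HepG2 liver cells carry transiently transfected cis-element reporter constructs; dosing lasts 24 h. Gain or loss of signal fitted against DMSO baseline.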

[10] = target: Transcription factor E2F1 (Homo sapiens) (UniProt Q01094); test: ATG_E2F_CIS: Attagene CIS-FACTORIAL HepG2 Assay for human E2F Transcription Factor 1 (AID 2282935); settings: HepG2 Attagene cis-reporter, E2F reporter RNA transcripts; actives raise or lower the signal
Transcription factor E2F1 (Homo sapiens), sequence (Q01094 whole entry, looked up): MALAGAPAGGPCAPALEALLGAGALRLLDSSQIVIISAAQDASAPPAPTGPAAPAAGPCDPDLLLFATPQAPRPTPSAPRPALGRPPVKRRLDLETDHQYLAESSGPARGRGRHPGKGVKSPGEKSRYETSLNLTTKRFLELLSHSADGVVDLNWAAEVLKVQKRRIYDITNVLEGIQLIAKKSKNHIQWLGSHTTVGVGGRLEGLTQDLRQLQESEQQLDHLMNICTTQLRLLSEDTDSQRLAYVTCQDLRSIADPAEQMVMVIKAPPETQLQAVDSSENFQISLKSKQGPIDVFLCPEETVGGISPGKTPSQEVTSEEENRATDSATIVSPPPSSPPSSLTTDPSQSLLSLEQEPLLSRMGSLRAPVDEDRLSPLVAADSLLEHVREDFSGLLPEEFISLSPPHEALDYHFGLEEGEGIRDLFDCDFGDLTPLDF
In short: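 Transient MRTU transfection of HepG2; 24 h compound exposure; RNA → oligo(dT) RT → PCR → FAM label → HpaI cut → CE fluorescence. Gain/loss of signal fit against DMSO.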

[11] = ATG_E_Box_CIS: Attagene CIS-FACTORIAL HepG2 Assay for human Enhancer Box (E-box) (AID 2282936); settings: HepG2 E-box cis-reporter transcription, actives raise or lower the signal
In short: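 Transiently transfected HepG2, endogenous TF-driven reporters, 24 h dosing. Readout: RT-PCR plus capillary electrophoresis of fluorescent reporter fragments. Gain or loss of signal fitted bidirectionally against DMSO baseline.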

[12] = ATG_M_61_CIS: Attagene CIS-FACTORIAL HepG2 Assay for M61 Transcription Factor (Internal Marker) (AID 2282937); settings: HepG2 Attagene CIS-FACTORIAL M61 internal marker reporter; actives raise or lower the signal
In short: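 This endpoint serves as an internal background control within a multiplexed HepG2 cis-reporter panel. Cells are exposed for 24 h; reporter mRNA is amplified, fluorescently labelled and sized by capillary electrophoresis, with DMSO as negative control.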

[13] = ATG_EGR_CIS: Attagene CIS-FACTORIAL HepG2 Assay for human Early Growth Response 1 (EGR1) (AID 2282938); settings: HepG2 Attagene CIS-FACTORIAL EGR reporter mRNA; actives raise or lower the signal
In short: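 HepG2, transient MRTU transfection (cis promoters), 24 h compound. RNA → RT (oligo-dT) → PCR → 6-FAM labelling → HpaI cut → CE fluorescence. Bidirectional fit, DMSO baseline.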

[14] = ATG_M_19_CIS: Attagene CIS-FACTORIAL HepG2 Assay for M19 Transcription Factor (Internal Marker) (AID 2282939); settings: HepG2 Attagene CIS-FACTORIAL M19 internal marker reporter; actives raise or lower the signal
In short: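 HepG2, MRTU transient transfection, 24 h dosing. Total RNA → RT-PCR → 6-FAM primer extension → HpaI digest → CE fluorescence. Bidirectional curve fit, DMSO negative control.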

[15] = ATG_ERE_CIS: Attagene CIS-FACTORIAL HepG2 Assay for Estrogen Response Element (ERE) (AID 2282940); settings: HepG2 ERE cis-reporter, Attagene RNA transcript; actives raise or lower the signal
In short: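 After a 24 h chemical treatment, RNA from reporter-transfected HepG2 cells is reverse-transcribed, PCR-amplified and fluorescently labelled. Fragments separated by capillary electrophoresis give reporter signal; DMSO serves as negative control.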

[16] = ATG_Ets_CIS: Attagene CIS-FACTORIAL HepG2 Assay for human Erythroblast Transformation Specific (ETS) (AID 2282941); settings: HepG2 ETS cis-reporter transcription, actives raise or lower the signal
In short: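 Endogenous transcription factor activity read as reporter mRNA via RT-PCR and capillary electrophoresis, with gain or loss fitted bidirectionally against DMSO. Human HepG2 liver cells, transiently transfected CIS reporter constructs, 24 h exposure.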

[17] = target: Hepatocyte nuclear factor 3-beta (Homo sapiens) (UniProt Q9Y261); test: ATG_FoxA2_CIS: Attagene CIS-FACTORIAL HepG2 Assay for human Forkhead box A2 (FOXA2) (AID 2282942); settings: HepG2 cis-reporter transcription factor activity, 24 h; actives raise or lower the signal
Hepatocyte nuclear factor 3-beta (Homo sapiens), sequence (Q9Y261 whole entry, looked up): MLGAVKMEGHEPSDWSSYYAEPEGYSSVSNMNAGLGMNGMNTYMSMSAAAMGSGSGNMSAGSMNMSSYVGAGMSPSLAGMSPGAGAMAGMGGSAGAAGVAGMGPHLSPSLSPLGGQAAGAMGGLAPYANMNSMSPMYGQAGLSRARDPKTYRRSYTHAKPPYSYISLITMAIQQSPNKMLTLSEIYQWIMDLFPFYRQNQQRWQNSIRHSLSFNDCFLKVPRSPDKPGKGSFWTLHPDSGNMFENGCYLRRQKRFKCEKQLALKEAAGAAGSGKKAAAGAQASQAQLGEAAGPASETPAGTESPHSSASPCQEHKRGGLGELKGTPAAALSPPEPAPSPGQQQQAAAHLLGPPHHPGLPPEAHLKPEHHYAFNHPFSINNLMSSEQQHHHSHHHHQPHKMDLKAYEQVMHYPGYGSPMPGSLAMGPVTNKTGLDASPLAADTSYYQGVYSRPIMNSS
In short: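 Cells: HepG2, transient multiplex reporter transfection. Exposure 24 h. Detection: reporter-specific RT-PCR, fluorescent labelling, restriction digest, capillary electrophoresis. Analysis: bidirectional curve fit, DMSO as negative control.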

[18] = ATG_FoxO_CIS: Attagene CIS-FACTORIAL HepG2 Assay for human Forkhead box O (FoxO) (AID 2282943); settings: HepG2 Attagene cis-reporter, FoxO element, mRNA; actives raise or lower the signal
In short: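 Read-out: fluorescence of 6-FAM-labelled reporter cDNA fragments resolved by capillary electrophoresis. Transiently transfected HepG2 cells were dosed for 24 h; activity fitted in both directions relative to DMSO controls.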

[19] = ATG_GATA_CIS: Attagene CIS-FACTORIAL HepG2 Assay for human GATA Binding Protein (AID 2282944); settings: HepG2 GATA cis-element reporter, Attagene multiplex mRNA; actives raise or lower the signal
In short: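 Cells: HepG2, transiently transfected with cis-regulated reporter transcription units. Exposure: 24 h. Detection: RT-PCR plus capillary electrophoresis of FAM-labeled fragments. Analysis: bidirectional, DMSO as baseline.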

[20] = ATG_CMV_CIS: Attagene CIS-FACTORIAL HepG2 Assay for human CMV (Internal Marker) (AID 2282928); settings: HepG2 CMV promoter reporter, transcription factor profiling; actives raise or lower the signal;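 note: endpoint acts as a background internal control marker rather than a target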
In short: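 Bidirectional fits against DMSO are applied to reporter mRNA, read by RT-PCR with capillary electrophoresis, from HepG2 cells exposed 24 h. The endpoint serves as an internal CMV background marker within the cis-factorial reporter panel.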

Measured: AC50

CCCCCCCCCCCCCC[P+](CCCC)(CCCC)CCCC
inactive: [3] | [4] | [5] | [6] | [7] | [9] | [10] | [11] | [12] | [13] | [14] | [15] | [16] | [17] | [18] | [19]
active: [1] 0.0203 µM | [2] 0.758 µM | [8] 0.745 µM

C=CCOC(=O)CC(C)C
inactive: [1] | [2] | [3] | [20] | [6] | [7] | [8] | [9] | [10] | [12] | [13] | [14] | [15] | [16] | [17] | [18] | [19]

C=CC(=O)OCC(F)(F)C(F)(F)C(F)(F)COC(=O)C=C
active: [20] 31.6 µM | [11] 78.6 µM | [13] 42.4 µM
inactive: [1] | [2] | [3] | [5] | [6] | [7] | [8] | [9] | [10] | [12] | [14] | [15] | [16] | [18] | [19]

OCC(O)CC(F)(F)C(F)(F)C(F)(F)C(F)(F)F (stereo not drawn)
inactive: [1] | [2] | [3] | [20] | [5] | [6] | [7] | [8] | [9] | [10] | [11] | [12] | [13] | [14] | [15] | [16] | [17] | [18] | [19]
